The source of these data is PubChem BioAssay (Tox21).

Test [1] can be described thus: cAMP Responsive Elements (CRE) small molecule antagonists, cell-based qHTS assay: qHTS cell viability counter screen (AID 2060913). Also: nearly all actives have a fitted effect of over 40% in size. In short, it runs like this: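 Cytotoxicity counter screen multiplexed with the CRE-bla antagonist read: HEK293T cells in DMEM with dialyzed FBS and 25 mM HEPES were treated 3 hrs under 0.25 uM final NKH477, then viability measured by CellTiter-Glo luminescence.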
A general note: qHTS replaces the single test concentration by a dilution series.

Test [2] in a line: cAMP Responsive Elements (CRE) small molecule agonists, cell-based qHTS assay: qHTS cell viability counter screen (AID 2060914). Also: nearly all actives have a fitted effect of over 50% in size. In short, it runs like this: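 Cells are seeded and incubated 18 h, treated with compounds in DMSO for 3 h, read for the bla reporter, then given CellTiter-Glo; luminescence is measured after 30 min at room temperature.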

Molecules are shown by their SMILES. Inconclusive results are not listed. Where a call stands in place of a potency, no number is given. The source made the active and inactive calls. Calls follow the shape of the dose curve; as a rule, active = well fitted cell-killing curve with a large enough effect in the repeat runs; inconclusive = weak or mixed curves, or effect the other way; inactive = flat fitted curve, though single readings scatter.

Regarding `CCN(CC)C(C)C(=O)c1ccccc1` (stereo not given), the Potency entry in test [1] and in test [2] was “inactive” each time.
For `[N-]=[N+]=CC(=O)OC[C@H](N)C(=O)O`, the Potency result in test [1] and in test [2] was “inactive” in each case.
On to `NCCc1cc(O)c(O)cc1O`, for which the Potency result in test [1] and in test [2] was “inactive” each time.
Take `Cc1ccc(N)cc1C`: the Potency result in test [1] and in test [2] was “inactive” throughout.
With `N#Cc1c[nH]cc1-c1cccc2c1OC(F)(F)O2`, the Potency result in test [1] and in test [2] was “inactive” each time.
Regarding `O=C=NC1CCCCC1`, the Potency result in test [1] and in test [2] was “inactive” each time.
Turning to `O=C(Cl)c1ccccc1`, the Potency result in test [1] and in test [2] was “inactive” in each case.
With `CCN(CC)c1nc(C)cc(OP(=S)(OC)OC)n1`, the Potency result in test [1] and in test [2] was “inactive” throughout.
For the molecule `Clc1ccc(C(c2ccc(Cl)cc2)C(Cl)(Cl)Cl)cc1`, the Potency entry in test [1] and in test [2] was “inactive” throughout.
Turning to `CCCC[n+]1ccccc1`, the Potency entry in test [1] and in test [2] was “inactive” in each case.
On to `C[C@]12CC[C@H]3[C@@H](CCC4=CC(=O)CC[C@@H]43)[C@@H]1CC[C@@H]2O`, for which the Potency result in test [1] and in test [2] was “inactive” throughout.
Turning to `[O-][Cl+]O`, the Potency entry in test [1] and in test [2] was “inactive” in each case.
For the molecule `CN(C)C(=O)Oc1cc(OC(=O)N(C)C)cc(C(O)CNC(C)(C)C)c1` (stereo not given), the Potency result in test [1] and in test [2] was “inactive” in each case.
Take `FC(F)(F)c1ccc(Cl)cc1`: the Potency entry in test [1] and in test [2] was “inactive” throughout.
For the molecule `O=C(O)CCl`, the Potency result in test [1] and in test [2] was “inactive” each time.
For the molecule `NC(=O)c1cc([N+](=O)[O-])cc([N+](=O)[O-])c1`, the Potency result in test [1] and in test [2] was “inactive” throughout.
On to `Nc1ccccc1`, for which the Potency result in test [1] and in test [2] was “inactive” each time.
As to `CC(C)C(=O)OCC(C)(C)C(OC(=O)C(C)C)C(C)C` (stereo not given), the Potency entry in test [1] and in test [2] was “inactive” throughout.
Take `O=S(=O)(c1ccc(Cl)cc1)c1cc(Cl)c(Cl)cc1Cl`: the Potency result in test [1] and in test [2] was “inactive” in each case.
For the molecule `FC(F)OC(F)(F)C(F)Cl` (stereo not given), the Potency entry in test [1] and in test [2] was “inactive” in each case.
As for `CCCCOC(=O)c1ccccc1N`, the Potency result in test [1] and in test [2] was “inactive” each time.
As to `CCCSC(=O)Cl`, the Potency entry in test [1] and in test [2] was “inactive” each time.
For the molecule `N#Cc1ccncc1`, the Potency entry in test [1] and in test [2] was “inactive” throughout.
`Nc1ccc(Br)cc1`: the Potency result in test [1] and in test [2] was “inactive” each time.
For the molecule `O=c1[nH]c(=O)[nH]c(=O)[nH]1`, the Potency result in test [1] and in test [2] was “inactive” throughout.
For `COC1=CC(=O)O[C@@H](/C=C/c2ccc3c(c2)OCO3)C1`, the Potency entry in test [1] and in test [2] was “inactive” in each case.
`CCOC(=O)C(C)OC(=O)c1cc(Oc2ccc(C(F)(F)F)cc2Cl)ccc1[N+](=O)[O-]` (stereo not given): the Potency result in test [1] and in test [2] was “inactive” each time.
`CN/C(=N\[N+](=O)[O-])NCc1cnc(Cl)s1`: the Potency result in test [1] and in test [2] was “inactive” throughout.
As for `CNC(=O)CSP(=S)(OC)OC`, the Potency result in test [1] and in test [2] was “inactive” each time.
In the case of `CC(C)(c1ccc(OCC2CO2)cc1)c1ccc(OCC2CO2)cc1` (stereo not given), the Potency entry in test [1] and in test [2] was “inactive” in each case.
As for `N#CSCc1ccccc1`, the Potency entry in test [1] and in test [2] was “inactive” each time.
With `Oc1ccc(-c2ccccc2)cc1`, the Potency result in test [1] and in test [2] was “inactive” in each case.
As for `O=C1CCCN1`, the Potency result in test [1] and in test [2] was “inactive” in each case.
`CCOC(=O)C(Cl)Cc1cc(-n2nc(C)n(C(F)F)c2=O)c(F)cc1Cl` (stereo not given): the Potency entry in test [1] and in test [2] was “inactive” throughout.
Turning to `CN(C)c1ccc(N=O)cc1`, the Potency result in test [1] and in test [2] was “inactive” throughout.
For the molecule `N#CCC#N`, the Potency result in test [1] and in test [2] was “inactive” in each case.
In the case of `Cc1ccc(S(=O)(=O)N[C@@H](CCCCN)C(=O)CCl)cc1`, the Potency result in test [1] and in test [2] was “inactive” throughout.
With `c1ccc(OCC2CO2)cc1` (stereo not given), the Potency entry in test [1] and in test [2] was “inactive” in each case.
Regarding `CCOC(=O)CCN(SN(C)C(=O)Oc1cccc2c1OC(C)(C)C2)C(C)C`, the Potency entry in test [1] and in test [2] was “inactive” each time.
`Nc1cc(Cl)cc(C(=O)O)c1Cl`: the Potency result in test [1] and in test [2] was “inactive” in each case.
`CC(C)(Cl)Cl`: the Potency entry in test [1] and in test [2] was “inactive” in each case.
In the case of `CC1(C)C(C=C(Cl)Cl)C1C(=O)OC(C#N)c1cccc(Oc2ccccc2)c1` (stereo not given), the Potency result in test [1] and in test [2] was “inactive” throughout.
As for `C=CC(=O)OCC`, the Potency result in test [1] and in test [2] was “inactive” throughout.
On to `CCOC(=O)c1cncn1C(C)c1ccccc1` (stereo not given), for which the Potency result in test [1] and in test [2] was “inactive” throughout.
Turning to `CC(=[OH+])/C=C(/C)[O-].CC(=[OH+])/C=C(\C)[O-].CC(=[OH+])/C=C(\C)[O-].[Al]`, the Potency entry in test [1] and in test [2] was “inactive” throughout.
For `CN1C(=O)[C@@H](NC(=O)c2cc3ccccc3[nH]2)N=C(c2ccccc2)c2ccccc21`, the Potency result in test [1] and in test [2] was “inactive” each time.
Regarding `CCOP(=S)(OCC)SCn1c(=O)oc2cc(Cl)ccc21`, the Potency entry in test [1] and in test [2] was “inactive” in each case.
In the case of `COC(C)(C)CCCC(C)C/C=C/C(C)=C/C(=O)OC(C)C` (stereo not given), the Potency entry in test [1] and in test [2] was “inactive” each time.
Turning to `C=CC(=O)NC(C)(C)CC(C)=O`, the Potency entry in test [1] and in test [2] was “inactive” throughout.
As for `CCN(CC)C(=O)Cl`, the Potency entry in test [1] and in test [2] was “inactive” each time.
